The results in this text go back to PubChem BioAssay.

The target of assay [1] is ATP-dependent translocase ABCB1 (Homo sapiens) (UniProt P08183). Kind of assay: P-glycoprotein substrate transport blockade – cell-based (AID 377). To be noted: MDR1-expressing cells, fluorescent substrate accumulation slope; stronger effect = higher value; concentration not given here.
Assay [2] is described as follows: blockers of polyQ-driven CASP3 activation – cell-based (AID 1583). To be noted: polyglutamine-induced caspase-3 activation, cell assay; stronger effect = higher value;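 tested at 10 µM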.
The nature of assay [3]: yeast 75Q aggregation reduction – 75Q-TubU reporter (AID 1593). To be noted: Yeast 75Q polyglutamine aggregation reporter.
Assay [4] in a line: restoration of touch response, mutant HTT neurons – whole organism, C. elegans mechanosensory neurons, N-terminal huntingtin (AID 1599). To be noted: C. elegans polyQ-huntingtin mechanosensory neurons, stronger effect = higher value.
Assay [5] is described as follows: blockers of cytochrome c efflux from mitochondria – biochemical, purified mitochondria (AID 1603).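 Also: mouse liver mitochondria challenged with calcium chloride; signal normalized to the plate average as 100%.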 The following applies: stronger effect = lower value.
Assay [6] in a line: polyglutamine aggregate formation blockers (AID 1604). To be noted: polyglutamine-induced protein aggregation inhibition assay; stronger effect = higher value; tested at 2.5 µM.

A word on the inhibition: it is the drop in the measured response relative to a control, in per cent.

The structures appear in SMILES notation. Inconclusive results are not listed. For some of these results: Potency and affinity values are given separately. The source made the active and inactive calls. Rule as the data show it: active = fluorescence slope change above about 50%; inconclusive = mostly about 31% to 49%; inactive = weaker than that.

Chain of ATP-dependent translocase ABCB1 (Homo sapiens) (P08183 whole entry, looked up): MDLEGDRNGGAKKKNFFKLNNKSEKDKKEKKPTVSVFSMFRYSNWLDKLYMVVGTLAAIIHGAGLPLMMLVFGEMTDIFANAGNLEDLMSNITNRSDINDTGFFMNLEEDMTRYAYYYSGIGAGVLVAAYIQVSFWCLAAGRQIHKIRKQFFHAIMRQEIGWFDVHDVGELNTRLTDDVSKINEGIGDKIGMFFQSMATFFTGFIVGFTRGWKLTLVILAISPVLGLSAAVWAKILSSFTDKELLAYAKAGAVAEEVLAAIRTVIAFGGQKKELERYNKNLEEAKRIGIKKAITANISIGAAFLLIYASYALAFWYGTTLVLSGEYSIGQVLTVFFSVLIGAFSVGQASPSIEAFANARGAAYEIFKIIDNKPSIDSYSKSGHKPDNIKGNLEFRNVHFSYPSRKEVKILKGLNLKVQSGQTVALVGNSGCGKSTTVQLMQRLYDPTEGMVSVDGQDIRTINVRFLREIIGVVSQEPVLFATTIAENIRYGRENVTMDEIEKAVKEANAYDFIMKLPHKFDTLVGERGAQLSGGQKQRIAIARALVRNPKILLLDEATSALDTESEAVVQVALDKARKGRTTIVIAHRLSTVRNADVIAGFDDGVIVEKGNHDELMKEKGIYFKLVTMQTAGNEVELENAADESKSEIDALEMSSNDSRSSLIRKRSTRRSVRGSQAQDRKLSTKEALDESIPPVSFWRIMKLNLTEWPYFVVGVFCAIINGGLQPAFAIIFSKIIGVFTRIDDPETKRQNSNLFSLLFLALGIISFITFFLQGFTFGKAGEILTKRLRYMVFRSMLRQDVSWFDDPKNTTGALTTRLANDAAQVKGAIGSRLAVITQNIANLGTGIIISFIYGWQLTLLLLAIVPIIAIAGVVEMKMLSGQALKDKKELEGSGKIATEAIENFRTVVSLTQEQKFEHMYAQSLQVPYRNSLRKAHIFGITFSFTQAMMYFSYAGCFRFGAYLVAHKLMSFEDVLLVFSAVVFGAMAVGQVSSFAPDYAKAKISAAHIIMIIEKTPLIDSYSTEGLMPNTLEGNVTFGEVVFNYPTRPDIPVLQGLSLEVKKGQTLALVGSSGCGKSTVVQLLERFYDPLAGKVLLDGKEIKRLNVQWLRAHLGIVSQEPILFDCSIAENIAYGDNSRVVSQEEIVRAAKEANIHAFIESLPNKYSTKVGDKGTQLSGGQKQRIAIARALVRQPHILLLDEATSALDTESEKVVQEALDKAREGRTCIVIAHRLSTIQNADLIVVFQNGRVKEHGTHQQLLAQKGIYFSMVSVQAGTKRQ

For the compound `O=C1CC2(CCCC2)CC(=O)N1CCCCN1CCN(c2ncccn2)CC1`, in assay [1], the fluorescence slope change was 65.3% (active). For the same compound, the inhibition in assay [2] was -0.71%. In assay [3], this compound had a score of 1.18. Besides, the rescue above control in assay [4] came out at 1.91. For the same compound, in assay [5], the cytochrome c release ratio worked out at 1.06. For the same compound, in assay [6], the inhibition of aggregation turned out to be 48.3%.

`CC(=O)OCC1=C(C(=O)O)N2C(=O)[C@@H](NC(=O)CSc3ccncc3)[C@H]2SC1`: the fluorescence slope change in assay [1] is 13.4% (inactive). Also, the inhibition in assay [2] was -8.64%. Moreover, the score in assay [3] came out at 1.04. The rescue above control in assay [4] was -6.1. For the same compound, the cytochrome c release ratio in assay [5] worked out at 1.02. For the same compound, in assay [6], the inhibition of aggregation came out at 71.9%.

As to `CC(=O)OCC(=O)[C@@]1(O)[C@H](C)C[C@H]2[C@@H]3CCC4=CC(=O)C=C[C@]4(C)[C@@]3(F)[C@@H](O)C[C@@]21C`, the fluorescence slope change in assay [1] was 109% (active).

Consider `Cc1onc(-c2ccccc2Cl)c1C(=O)N[C@@H]1C(=O)N2[C@@H]1SC(C)(C)[C@@H]2C(=O)O`, for which the fluorescence slope change in assay [1] was 68% (active). In addition, in assay [2], the inhibition was -3.1%. This compound also showed a score in assay [3] of 1.4. The compound further displayed a rescue above control in assay [4] of 1.76. For the same compound, the cytochrome c release ratio in assay [5] is 1.27. The inhibition of aggregation in assay [6] came out at 77%.

Consider `CN1C(C)(C)CCCC1(C)C`, for which the fluorescence slope change in assay [1] is 17% (inactive).

For `CC(C)NNC(=O)c1ccncc1`, the fluorescence slope change in assay [1] was 97.9% (active). In assay [2], the inhibition came out at 12.9%. Besides, the score in assay [3] is 1.22. The cytochrome c release ratio in assay [5] amounted to 1.02. The inhibition of aggregation in assay [6] is 71.4%.

Regarding `c1ccc(CN(CC2=NCCN2)c2ccccc2)cc1`, the fluorescence slope change in assay [1] was 118% (active). In assay [2], the inhibition came out at 9.99%. The compound also returned a score in assay [3] of 1.33. In addition, the rescue above control in assay [4] was -13.1. For the same compound, in assay [5], the cytochrome c release ratio worked out at 1.08. The inhibition of aggregation in assay [6] was found to be 71.4%.

In the case of `Cc1cc(O)cc(C)c1Cl`, the inhibition in assay [2] came to 0.93%. The same compound returned a score in assay [3] of 0.53. Moreover, the cytochrome c release ratio in assay [5] is 5.53. Further, the inhibition of aggregation in assay [6] came out at 81.6%.

With `Cc1oncc1C(=O)Nc1ccc(C(F)(F)F)cc1`, in assay [1], the fluorescence slope change was 12.9% (inactive). Also, the inhibition in assay [2] was -21.8%. The compound also had a score in assay [3] of 0.42. In addition, the rescue above control in assay [4] was -2.16. Further, the cytochrome c release ratio in assay [5] was found to be 1.42. The inhibition of aggregation in assay [6] came out at 51%.

Regarding `NC(N)=NCCN1CCCCCCC1`, the fluorescence slope change in assay [1] is 125% (active). Also, the inhibition in assay [2] worked out at 22.4%. The same compound gave a score in assay [3] of 1.49. Further, the rescue above control in assay [4] was -4.52. Moreover, the cytochrome c release ratio in assay [5] stood at 1.17. Also, the inhibition of aggregation in assay [6] was determined as 35.2%.

With `CN1CCN2c3ccccc3Cc3ccccc3C2C1` (stereo unspecified), the fluorescence slope change in assay [1] is 67.1% (active). Also, the inhibition in assay [2] was -9.95%. Besides, the score in assay [3] worked out at 1.13. In addition, in assay [4], the rescue above control worked out at 36.1. Besides, the cytochrome c release ratio in assay [5] came to 0.7. The inhibition of aggregation in assay [6] was 60.7%.

In the case of `CCn1cc(C(=O)O)c(=O)c2cc3c(cc21)OCO3`, the fluorescence slope change in assay [1] is 56.5% (active). Also, in assay [2], the inhibition was -14.8%. The compound also registered a score in assay [3] of 1.16. Also, the cytochrome c release ratio in assay [5] worked out at 0.82. Further, the inhibition of aggregation in assay [6] is 74.7%.

Turning to `Nc1cc(-c2ccncc2)c[nH]c1=O`, the fluorescence slope change in assay [1] was 8.3% (inactive). Besides, the inhibition in assay [2] was -0.86%. The compound further came in with a score in assay [3] of 1.14. This compound gave a rescue above control in assay [4] of 4.19. The cytochrome c release ratio in assay [5] stood at 0.91. Further, the inhibition of aggregation in assay [6] amounted to 17.8%.

Turning to `OC(CCN1CCCCC1)(c1ccccc1)c1ccccc1`, the fluorescence slope change in assay [1] was 18.2% (inactive). Further, the inhibition in assay [2] was determined as 19.5%. In assay [3], this compound registered a score of 1.21. The compound further yielded a rescue above control in assay [4] of 10.4. Also, the cytochrome c release ratio in assay [5] stood at 1.45. The inhibition of aggregation in assay [6] stood at 65%.

Take `CC(NCCC(c1ccccc1)c1ccccc1)c1ccccc1` (stereo unspecified): the fluorescence slope change in assay [1] is 200% (active). For the same compound, the inhibition in assay [2] is 36.8%. This compound also yielded a score in assay [3] of 1.04. The same compound had a rescue above control in assay [4] of 0. The cytochrome c release ratio in assay [5] worked out at 0.33. The inhibition of aggregation in assay [6] is -3.7%.

As for `CCCCNc1ccc(C(=O)OCCN(C)C)cc1`, the inhibition in assay [2] is 3.42%. For the same compound, the score in assay [3] was 1.3. Moreover, the cytochrome c release ratio in assay [5] is 0.87. Besides, the inhibition of aggregation in assay [6] stood at 21.1%.

Take `CCc1oc2ccccc2c1C(=O)c1cc(Br)c(O)c(Br)c1`: the fluorescence slope change in assay [1] was 56.7% (active).

Turning to `O=C(O)c1ccccc1C(=O)Nc1ccc(S(=O)(=O)Nc2nccs2)cc1`, the fluorescence slope change in assay [1] is 52.9% (active). Also, in assay [2], the inhibition is -4.35%. Moreover, the score in assay [3] is 1.11. Also, the rescue above control in assay [4] is -3.35. Also, in assay [5], the cytochrome c release ratio came out at 0.81. In addition, the inhibition of aggregation in assay [6] was found to be 12.9%.

Consider `O=C1NCC2(CCN(CCc3ccccc3)CC2)O1`, for which the fluorescence slope change in assay [1] is 54.1% (active). For the same compound, in assay [2], the inhibition is -2.12%. In assay [3], this compound registered a score of 1.22. For the same compound, the rescue above control in assay [4] was -3.96. The cytochrome c release ratio in assay [5] turned out to be 1.11. Further, the inhibition of aggregation in assay [6] amounted to 88.9%.

With `Cc1cc2cc3c(C)cc(=O)oc3c(C)c2o1`, in assay [1], the fluorescence slope change is 18.1% (inactive). The inhibition in assay [2] is -5.8%. The same compound came in with a score in assay [3] of 0.49. Moreover, the cytochrome c release ratio in assay [5] amounted to 1.2. For the same compound, the inhibition of aggregation in assay [6] was 74.1%.

As to `CC1CCc2cc(F)cc3c(=O)c(C(=O)O)cn1c23` (stereo unspecified), in assay [1], the fluorescence slope change was 50.2% (active). Also, in assay [2], the inhibition stood at 4.46%. The compound also yielded a score in assay [3] of 1.12. Also, the rescue above control in assay [4] was -5.46. In assay [5], the cytochrome c release ratio turned out to be 1.29. In addition, the inhibition of aggregation in assay [6] is 44.4%.

As to `CCOC(=O)c1ccc(N)cc1`, the fluorescence slope change in assay [1] was 53.5% (active). Moreover, the inhibition in assay [2] is -9.37%. The compound further returned a score in assay [3] of 1.06. In assay [4], the rescue above control is -11.4. The cytochrome c release ratio in assay [5] worked out at 0.65. Also, the inhibition of aggregation in assay [6] was 53%.

As for `Cc1cccc(C)c1OCC(C)N` (stereo unspecified), in assay [1], the fluorescence slope change is 24.1% (inactive). In assay [2], the inhibition was -1.28%. The compound further yielded a score in assay [3] of 1.39. This compound also yielded a rescue above control in assay [4] of 0.83. Besides, the cytochrome c release ratio in assay [5] turned out to be 0.86. Also, the inhibition of aggregation in assay [6] turned out to be 45.1%.

Consider `CN(C)CCOC(=O)COc1ccc(Cl)cc1`, for which, in assay [1], the fluorescence slope change was -15.2% (inactive). Also, the inhibition in assay [2] was 6.84%. The compound also came in with a score in assay [3] of 1.08. Moreover, in assay [4], the rescue above control was -6.72. In addition, the cytochrome c release ratio in assay [5] amounted to 0.96. In assay [6], the inhibition of aggregation stood at 83.1%.

Take `OCC(O)CN1CCN(c2ccccc2)CC1` (stereo unspecified): the fluorescence slope change in assay [1] is 54.1% (active). Besides, the inhibition in assay [2] was determined as 9.99%. Also, in assay [3], the score amounted to 1.44. The same compound displayed a rescue above control in assay [4] of 10.9. In addition, in assay [5], the cytochrome c release ratio stood at 0.72. Further, in assay [6], the inhibition of aggregation was found to be 68.2%.

Consider `CC1=NN(c2ccccc2)C(=O)C1`, for which, in assay [2], the inhibition is -19.6%. The compound further had a score in assay [3] of 1.27. Moreover, in assay [5], the cytochrome c release ratio turned out to be 0.94. Besides, in assay [6], the inhibition of aggregation is 10.2%.

Regarding `CC(C)(Sc1cc(C(C)(C)C)c(O)c(C(C)(C)C)c1)Sc1cc(C(C)(C)C)c(O)c(C(C)(C)C)c1`, the fluorescence slope change in assay [1] was 6.4% (inactive). Moreover, in assay [2], the inhibition was -32.2%. In assay [3], the score came out at 0.29. Further, the rescue above control in assay [4] was -10.5. For the same compound, the cytochrome c release ratio in assay [5] is 0.46. Moreover, the inhibition of aggregation in assay [6] stood at 23.1%.

As to `CCCCC(CC)CN=C(N)NC(N)=NCCCCCCN=C(N)NC(N)=NCC(CC)CCCC` (stereo unspecified), in assay [1], the fluorescence slope change is 152% (active). In addition, the score in assay [3] was -1.46. This compound displayed a rescue above control in assay [4] of 0. Besides, in assay [5], the cytochrome c release ratio amounted to 26.4. For the same compound, the inhibition of aggregation in assay [6] was found to be 88%.

For `C1CCC(C(CC2CCCCN2)C2CCCCC2)CC1` (stereo unspecified), the fluorescence slope change in assay [1] is 352% (active). Also, the inhibition in assay [2] came out at 57.7%. Further, the score in assay [3] was 0.35. Also, the rescue above control in assay [4] is -18. Moreover, in assay [5], the cytochrome c release ratio worked out at 1.56. Besides, the inhibition of aggregation in assay [6] was 83.1%.

For the compound `CCCCOc1ccc(CC(=O)NO)cc1`, the fluorescence slope change in assay [1] is 103% (active). For the same compound, in assay [2], the inhibition was -8.34%. Further, in assay [3], the score was 1.21. Also, in assay [4], the rescue above control is -4.19. For the same compound, in assay [5], the cytochrome c release ratio amounted to 1.09. Moreover, the inhibition of aggregation in assay [6] turned out to be 43.1%.

As to `CCCCC(CC)CN1CN(CC(CC)CCCC)CC(C)(N)C1` (stereo unspecified), in assay [1], the fluorescence slope change was 61.9% (active). In assay [2], the inhibition is 22.5%. In assay [3], this compound registered a score of 0.11. The same compound showed a rescue above control in assay [4] of 0. Further, the cytochrome c release ratio in assay [5] was 0.41. In addition, the inhibition of aggregation in assay [6] turned out to be 1.83%.

As to `CN1CCC(=C2c3ccccc3Sc3ccccc32)CC1`, the fluorescence slope change in assay [1] is 107% (active). The inhibition in assay [2] was -31.4%. Besides, the score in assay [3] amounted to 1.33. For the same compound, the cytochrome c release ratio in assay [5] stood at 1.44. The inhibition of aggregation in assay [6] came out at 88.8%.
